# Bioassay records: PubChem BioAssay, National Center for Advancing Translational Sciences (NCATS)
# GLS inh: qHTS for Inhibitors of Glutaminase (GLS); Glutaminase kidney isoform, mitochondrial (Homo sapiens), O94925; GLS enzymatic activity, qHTS titration; Potency, µM (doses to about 45.5 µM), for the others: top-dose activity change, negative = inhibition, usual class: inhibitors; 410,000 tested, 0.21% active; also: potency is read from the fitted curve at half-maximal effect; % is scaled to controls: 0 for no effect and ±100 for the full control effect
#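 Glutamate formation by hKGA was monitored fluorometrically using coupled glutamate oxidase, HRP and Amplex Red. Substrate was added as 1 mM L-glutamine solution; incubation was 30 min at RT after an initial read.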
# CCT chaperon mod: High-Throughput Screening for Modulators of Cytosolic Chaperonin Activity. purified chaperonin ATPase assay, HTRF ADP detection, 30 min. activity change, % (concentration not given with the values), hits read low. 360,000 tested, 0.3% active; in the data active = activity change below about -30%; also: % is scaled to controls: 0 for no effect and ±100 for the full control effect
#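 TRiC (40 or 20 nM final, by batch activity) in 30 mM Tris pH 7.4, 100 mM KCl, 5 mM MgCl2, 1 mM DTT was treated with compound at 76 uM single dose, then 10 uM ATP, 30 min at 37 °C. ADP was read by HTRF Transcreener.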
# PINK1 expr mod: A Quantitative High throughput Screen to Identify Chemical Modulators of PINK1 Expression; PINK1 immunofluorescence, high-content cytometry, 24 h; Potency, µM (doses to about 76.6 µM), for inactives: top-dose activation (PINK1 increase), usual class: activators; 410,000 tested, 0.2% active; AID 624263, 2012; active = well fitted activation curve with a large enough effect; inconclusive = small, poorly fitted or top-dose-only effect; cell line not stated here; also: potency is read from the fitted curve at half-maximal effect; % of control where 0% means no effect; nearly all actives have a fitted effect of over 65% in size
#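 Measures PINK1 amount and localization on or inside mitochondria by immunofluorescence. Stable cells get compounds at 5 concentrations for 24 hours before fixation and staining; CCCP controls included.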
# PGK inhibitor: qHTS Assay to Find Inhibitors of Phosphoglycerate Kinase; Phosphoglycerate kinase, glycosomal (Trypanosoma brucei brucei), P07378; PGK/GAPDH coupled, Kinase-Glo luminescence, 60 min; Potency, µM (series often up to 57.5 µM), without a hit: top-dose activity change, negative = inhibition, usual class: inhibitors; 380,000 tested, 0.043% active; AID 602233, 2012; also: potency is read from the fitted curve at half-maximal effect; % is scaled to controls: 0 for no effect and ±100 for the full control effect; nearly all actives have a fitted effect of over 60% in size
# Target sequence (P07378 whole entry, looked up): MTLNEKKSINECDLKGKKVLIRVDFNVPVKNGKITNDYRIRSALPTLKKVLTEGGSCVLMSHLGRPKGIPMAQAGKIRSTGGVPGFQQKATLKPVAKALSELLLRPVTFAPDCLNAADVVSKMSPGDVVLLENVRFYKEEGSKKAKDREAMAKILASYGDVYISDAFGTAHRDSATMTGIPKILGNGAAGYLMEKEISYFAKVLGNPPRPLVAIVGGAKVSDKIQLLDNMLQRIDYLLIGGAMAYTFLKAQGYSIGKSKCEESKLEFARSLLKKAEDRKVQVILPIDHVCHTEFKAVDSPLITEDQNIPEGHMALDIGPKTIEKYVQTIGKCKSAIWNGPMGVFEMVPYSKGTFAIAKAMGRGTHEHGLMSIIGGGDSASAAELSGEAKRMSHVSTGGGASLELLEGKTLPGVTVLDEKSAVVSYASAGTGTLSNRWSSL
#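 Recombinant glycosomal PGK reaction used 1,3-bisphosphoglycerate generated in-well by GAPDH (100nM final) in 100mM TEA pH 7.6, 5mM MgCl2, 0.01% Tween-20. After 60 minutes at room temperature, ATP was read by Kinase-Glo Plus luminescence end-point.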
# PI4K2A block: qHTS for small molecular inhibitors of PI4K2A. purified PI4K2A, ADP-Glo luminescence, 1 h; hits give low values. activity change, negative = inhibition, % at 76.9 µM. 420,000 tested, 0.13% active; in the data active = activity change below about -50%; inconclusive = mostly about -30% to -49%;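 also: -100% = wells without enzyme as full effect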
#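 In this quantitative HTS, ADP production by PI4K2A was quantified luminescently after 1 h at ambient temperature; 100 microM adenosine served as plate-quality control.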
# * hit, by the source's call; i = inactive; ? = inconclusive; nt = no result given; ! = not active in a repeat; [ ] = another dose, or the depositor's remark. In the library only some 0.78% were active in any assay of this set; here they are far more common. Unless noted, calls follow the shape of the dose curve; as a rule, active = well fitted curve in the direction sought with a large enough effect; inconclusive = small, poorly fitted or top-dose-only effect, or another doubt; inactive = no such curve, though single readings can be large; an effect the other way counts as inactive or inconclusive.
SMILES,GLS inh,CCT chaperon mod,PINK1 expr mod,PGK inhibitor,PI4K2A block
O=C(c1ccc(NC(=S)Nc2ccc(Cl)c(Cl)c2)cc1)N1CCCC1,-22.6%,-0.5,28.2µM*,-3.9%,11.4
COCc1c(C(=O)N2CCN(C)CC2)cnn1-c1ncc2c(n1)-c1ccccc1CCC2,nt,nt,0.1%,nt,nt
COc1ccccc1N1C(=O)C=C(Sc2nc(C)cc(C)n2)C1=O,7.94µM*,-1.0,0.3%,-8.0%,4.2
CCCOc1ccc2c(c1)CC[C@@H]1[C@@H]2CC[C@]2(C)C(OC)CC[C@@H]12 (some centres undefined),nt,nt,nt,nt,3.3
O=C(O)c1cccc(-n2cccc2/C=C/[N+](=O)[O-])c1,10µM*,-5.4,3.2%,?,-25.0
CC(=C/c1ccccc1)/C=N/Nc1nc(N2CCOCC2)nc(N2CCOCC2)n1,5.7%,-49.3*,-1.0%,-1.7%,0.3
COc1ccc(C(=O)N=C2SC3CS(=O)(=O)CC3N2c2ccc(N(C)C)cc2)cc1OC (centres undefined),9.6%,-59.5*,5.9%,i,-5.8
O=C(O)c1cc(-c2ccc(/C=C3\NC(=O)N(c4ccc(Cl)cc4)C3=O)o2)ccc1Cl,20µM*,-0.9,3.1%,31.6µM*,-8.2
CC1=C(C)CS(=O)N(c2ccc(S(N)(=O)=O)cc2)C1 (centres undefined),-0.1%,0.1,1.2%,2.5%,-51.6*
Cc1cccc2c(Nc3ccc4c(c3)OCO4)nc(CN3CCC(N4CCCCC4)CC3)nc12,nt,nt,9.4%,nt,nt
COc1ccc(S[C@@H]2C[C@@H](C(=O)Nc3ccc4nccnc4c3)N(C3Cc4ccccc4C3)C2)cc1,nt,nt,0.7%,nt,nt
Cc1ccc(/C=C2/Sc3ccc(C(=O)NCc4ccccn4)cc3NC2=O)cc1,17.8µM*,1.2,28.2µM*,-6.0%,-6.1
Nc1nnc(SC2CC(=O)N(c3ccccc3)C2=O)s1 (centres undefined),6.5%,-97.1*,0.1%,-10.1%,4.2
Cc1ccc(Nc2nc3ccccc3n3cnnc23)cc1Cl,-4.9%,-49.7*,6.1%,5.6%,2.8
COc1ccc(-c2ccc(-c3noc(C)n3)c(OC)n2)cc1,1.1%,-0.8,15.8µM*,i,4.0
CCC1(C2CCN(Cc3cccc(Cl)c3)CC2)NC(=O)N(CC2COc3ccccc3O2)C1=O (centres undefined),nt,nt,1.2%,nt,nt
COC1=CC(=O)c2c(ccc3ncnc(N)c23)C1=O,-2.5%,-1.8,4.2%,?,-57.8*
COc1cccc2ccc(CN3CCC4(CC3)c3ccccc3[C@@H](NC(=O)c3ccccc3)[C@@H]4O)nc12,nt,nt,-0.5%,nt,nt
Cc1ccc(N(C(=O)c2csnn2)C(C(=O)NC2CCCCC2)c2ccccn2)c(C)c1 (centres undefined),0.1%,-31.7*,0.2%,11.9%,-0.4
COc1cc(/C=C(\C#N)c2ccccn2)cc(OC)c1O,19.5%,-0.4,6.8%,4.2%,1.9
CCCC[C@@H](CC)COC(=O)C[C@H](C(=O)OC[C@H](CC)CCCC)S(=O)(=O)O,-8.3%,nt,nt,nt,nt
NC(=O)c1ccc(NC(=O)CSC2=Nc3ccccc3C3CC=NN23)cc1 (centres undefined),-14.2%,-2.5,4.9%,-2.1%,-20.6
COc1cc(/C=C/C(=O)O[C@H]2CC[C@]34C[C@]35CC[C@]3(C)[C@@H]([C@H](C)CCC=C(C)C)CC[C@@]3(C)[C@@H]5CC[C@H]4C2(C)C)ccc1O,nt,nt,nt,nt,2.1
O=C1C=C(CO)OCC1=O,-0.9%,nt,nt,nt,nt
O=c1c(Cl)c(NCc2ccc(F)cc2)cnn1C12CC3CC(CC(C3)C1)C2,-6.0%,-31.1*,-1.3%,2.0%,-1.6
SMILES,GLS inh,CCT chaperon mod,PINK1 expr mod,PGK inhibitor,PI4K2A block
Nc1cccnc1Sc1cccc(Cl)c1,0.8%,-0.1,-0.5%,-1.9%,-69.3*
CCOc1ccc(NC(=O)CCC(=O)NNC(=O)COc2ccc(C)cc2)cc1,4.6%,0.9,5.3%,-0.9%,-7.1
O=C(O)C1CCCN(S(=O)(=O)c2cccs2)C1 (centres undefined),13.0%,-0.5,4.1%[38.3 µM],nt,1.1
COc1cc(=O)n2c(c1C(=O)N1CCc3ccccc3C1)CCN(Cc1ccc(CO)o1)CC2,nt,nt,-0.2%,nt,nt
NC(=S)n1[nH]c(-c2ccc([N+](=O)[O-])cc2)c(N=Nc2ccccc2[N+](=O)[O-])c1=O,-10.2%,-1.8,3.8%,-7.8%,-5.8
Cc1cc(NC(=O)c2cc(-c3ccccc3)on2)no1,-10.8%,1.5,1.6%,-11.2%,3.8
COc1cccc2c1C(=O)C=C(C)C2=O,-21.2%,-2.9,5.3%,2.7%,-10.8
CC(C)=NNC(=O)c1c(O)c2ccccc2[nH]c1=O,19.2%,-1.4,39.8µM*,3.1%,-3.3
CCOC(=O)/C(C#N)=N/Nc1ccc(S(=O)(=O)N2CCc3ccccc32)cc1,6.4%,1.0,15.8µM*,-4.6%,0.1
COc1cccc(-c2nc3cc4c(cc3cc2CN(C(=O)c2csc(C)n2)C2CC2)CCC4)c1OC,nt,nt,0.6%,nt,nt
COC(=O)c1ccccc1NC(=O)CN1CCC(NC(=O)c2ccc(C)cc2)CC1,2.1%,-0.7,-1.8%,-6.8%,1.4
CC(C)c1c(C(=O)NC(c2cccnc2)C(F)(F)F)cnn1-c1nccc(-c2cccs2)n1 (centres undefined),nt,nt,-1.0%,nt,nt
C=CCN1C(=O)/C(=C\c2cccc(OC(=O)c3ccco3)c2)SC1=S,-0.4%,-1.5,2.3%,0.4%,7.6
CCN1/C(=C/c2ccc3cccc(C)c3[n+]2CC)Sc2ccccc21,8.6%,-3.8,3.98µM*,-9.8%,-0.9
CCCSc1nnc(NC(=O)Nc2ccccc2)s1,-0.5%,2.1,44.7µM*,-0.4%,-2.3
O=C(c1ccc(=O)oc1)N1CCOCC1,11.2µM*,-1.2,1.1%,?,-9.7
CCCCN(CCCC)CCCNC(=O)C1CC(c2cc(C(F)(F)F)cc(C(F)(F)F)c2)=NO1 (centres undefined),9.1%,-1.7,0.2%,-8.5%,-66.3*
COc1ccccc1N1CCN(c2nc(CNC(=O)C3CC34CCCC4)nc3ccccc23)CC1 (centres undefined),nt,nt,0.0%,nt,nt
O=C(COC(=O)/C=C/c1ccccc1Cl)NCCc1ccc(Cl)cc1Cl,-7.3%,-39.1*,0.1%,-7.7%,-0.1
NS(=O)(=O)c1ccc(N2CCCCS2(=O)=O)cc1,nt,nt,nt,nt,0.0
Cc1cc(C(=O)NCc2nc(-c3cccc(NC(=O)c4cc(C)oc4C)c3)oc2C)nc(C)n1,nt,nt,1.1%,nt,nt
